Source: PubChem (several laboratories)
Platelet DG rel: platelet dense granule release activity; human platelet-rich plasma, SFLLRN dense granule ATP release, luminescence; inhibition, %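 (compounds screened at 7.5 µM in platelet-rich plasma)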; hit rate 0.22% among 300,000; AID 1663;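 active means mean replicate score, as percent of positive control, at or above 50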
VLA-4 inh: inhibition in a human VLA-4 binding assay; P13612; hit rate 0.2% among 330,000; inhibition, % (about 7 µM as worked out from the volumes in the protocol); VLA-4 expressing cells, ligand binding flow cytometry; in the data active means inhibition above about 50%
CHT allo act: allosteric activators of human choline transporter CHT | Q9GZV3 | CHT-expressing cells, membrane potential dye, choline EC20; hits give high values; LV-AA mutant CHT in HEK293 cells | B-score at 10 µM | hit rate 0.49% among 310,000 | AID 488977;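 active means initial fluorescence not abnormally high and integrated response B-score, plate-corrected, over 3 SD above library mean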
AI-2 QS mod: modulates the Vibrio harveyi AI-2 quorum sensing system; Vibrio harveyi JMH597 AI-2 luminescence/OD600 ratio, 9 h; hits give low values; strain lacks LuxN and CqsS sensors; 0 = neutral-control median; activity change, % at 7.5 µM; hit rate 0.4% among 300,000; AID 2094; in the data active means activity change below about -75%, passing the limit was not always enough;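 further: luminescence divided by OD600 gain over 9 h not by final OD600 alone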
HIF act: HIF pathway transcriptional activation; AID 1910; hit rate 0.32% among 300,000; activation, % at 7.5 µM (by protocol); U2OS HRE-luciferase reporter, luminescence; normalized: DMSO 0%, desferrioxamine 100%;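 active means mean activation of at least 10% of the iron chelator positive control signal, with at least half of replicates also reaching 10%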
CHT inh: inhibitors of human choline transporter CHT | CHT-expressing cells, membrane potential dye, choline response; hits give low values | B-score at 10 µM | hit rate 0.86% among 310,000 | AID 488975;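 active means B-score over 3 SD under the library average, and starting fluorescence ratio not unusually high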;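 further: choline stimulus applied at its EC90 after an EC20 pre-addition; B-score computed on integrated fluorescence ratio after choline addition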
VLA-4 allo CP: confirmation of allosteric modulators of human VLA-4 integrin; shares compounds with VLA-4 inh; U937 cells, HUTS-21 LIBS mAb binding, flow cytometry; LDV ligand present at threefold Kd; inhibition, % at 6.7 µM; hit rate 2% among 1,300; AID 2813; in the data active means inhibition above about 40%;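 further: 0% = ligand without compound and 100% = no ligand background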
An asterisk follows results filed as active; i = inactive; . = no result given; ! = not confirmed by another sample. Shown are actives, neighbours in structure and some others; about 2.2% of the full set was active somewhere.

SMILES	Platelet DG rel	VLA-4 inh	CHT allo act	AI-2 QS mod	HIF act	CHT inh	VLA-4 allo CP
CC(C)c1ccc(NC(=O)C(c2ccccc2)N2CC(=O)Nc3ccccc32)cc1 (centres undefined)	9	72*	i	6	3	i	3
COc1ccc(/C(N)=N/OC(=O)CSc2ccc(C)cc2)cc1	-14	5	i	.	0	i	.
OC1C(O)C(O)C(O)C(O)C1O (centres undefined)	0	51*!	i	18	0	i	3
CCn1c2ccccc2c2cc(NC(=O)COc3ccc(OC)cc3)ccc21	9	-6	i	8	0	i	.
CN1C(=O)Cc2cc(S(=O)(=O)Nc3ccc(N4CCOCC4)cc3)ccc21	11	11	i	23	0	i	4
COc1ccccc1C(c1nnnn1CCc1ccccc1)N1CCN(c2ccccc2)CC1 (centres undefined)	0	-11	i	-4	-1	i	.
COc1ccc(OC)c(-n2cnc3cc(C(=O)NCCCN4CCOCC4)ccc32)c1	17	8	i	1	0	i	.
COc1ccc(N(CC(=O)Nc2cc(C)ccc2C)S(=O)(=O)c2c(C)[nH]c(=O)[nH]c2=O)cc1	4	-4	i	21	0	i	-1
O=C(O)c1ccc(C(=O)C(=O)c2ccccc2)cc1	10	3	i	6	-1	i	.
O=C(O)CC1c2ccccc2CCN1S(=O)(=O)c1cccs1 (centres undefined)	3	-255	i	-4	0	i	.
CCCCNC(=O)[C@H]1C[C@H]1[C@@H](O)[C@H](CO)NC(=O)[C@H](Cc1ccccc1)NC(=O)OC(C)(C)C	-1	-12	i	13	1	i	.
O=S(=O)(Nc1ncccn1)c1cc(Cl)ccc1Cl	4	-1	i	20	0	i	-7
COc1cccc(C2CC(=O)Nc3cc(OC)c(OC)cc32)c1 (centres undefined)	-3	4	i	9	1	i	1
Cc1cccc(/C=N/Nc2nncc3ccccc23)c1	31	-8	i	12	-2	i	.
OCCOCCN1CCN(C(=S)Nc2ccccc2)CC1	5	-26	i	4	0	i	.
CC[N+](CC)(CC)CCOc1ccc(/C=C/c2ccccc2)cc1	.	-8	i	.	.	i	.
COc1ccccc1N1CCN(C(=O)c2ccc3[nH]c(C)c(C)c3c2)CC1	9	50*	i	13	0	i	26
CCC(=O)NC(c1ccco1)c1cc(Cl)c2cccnc2c1O (centres undefined)	-1	19	i	53	2	i	.
CC(Sc1nnnn1-c1ccccc1)C(=O)Nc1ccc(N2CCN(C)CC2)cc1 (centres undefined)	-1	102*	i	30	0	i	1
COc1ccc(/C=C/C(=O)Nc2ccccc2C(=O)NCC(c2ccc(OC)cc2)N(C)C)cc1 (centres undefined)	-1	54*	i	12	3	i	1
CN=c1scc(-c2ccccc2F)n1/N=C/c1ccc[nH]1	31	-16	i	9	-4	i	.
COc1cccc(-n2c(Cc3cc(=O)[nH]c(=O)[nH]3)nnc2SCC(=O)N2CCCC2)c1	1	-8	i	22	-1	i	15
CC(=O)N[C@H](Cc1c[nH]c2ccccc12)C(=O)O	-7	50*	i	-1	0	i	2
Cc1ccc(C)c(C(=O)CSc2nc(C)cc(=O)[nH]2)c1	14	5	i	0	-1	i	.
O=C(c1cc(-c2cccs2)nc2ccccc12)N1CCN(S(=O)(=O)c2cccc(F)c2)CC1	5	91*	i	24	0	i	0
Cc1cccc(NC(=O)COC(=O)c2ccccc2SCC(=O)N2CCCC2)c1	18	-5	i	22	0	i	.
O=Cc1cnc(N2CCN(c3ccccc3)CC2)s1	-2	52*	i	32	0	i	1
CCCC[C@@H]1C=C(C(=O)O)[C@H](c2ccc(Cl)cc2)N1S(=O)(=O)c1ccc(C)cc1	.	39	.	.	.	.	4
O=C(COC(=O)c1ccccn1)NC(=O)c1ccccc1	.	-4	.	.	.	.	.
